Compounds without any hit were thinned out: in the full panel of roughly 83,000, 20% have a hit.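 The test compound was applied at a single concentration to cells in 96-well plates for 48 hours, and percent growth was recorded.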 Activity calls are given as the source filed them. Rule for the calls: active = growth percent below 10; inactive = the rest.
Key:
Test in all cases: NCI-60 one-dose screen, 48 h (100 = growth as untreated, 0 = no growth, -100 = all killed)
Settings in all cases: 10 µM unless noted
[1] = system: DU-145 prostate
[2] = system: MALME-3M melanoma
[3] = system: MDA-MB-231 breast
[4] = system: RXF 393 renal
[5] = system: SF-268 CNS
[6] = system: SF-295 CNS
[7] = system: SF-539 CNS
[8] = system: UACC-257 melanoma
[9] = system: M14 melanoma
[10] = system: HCT-15 colon
[11] = system: HT29 colon
[12] = system: SNB-75 CNS
[13] = system: SNB-19 CNS
[14] = system: U251 CNS
[15] = system: PC-3 prostate
[16] = system: SK-MEL-5 melanoma
[17] = system: UACC-62 melanoma
[18] = system: LOX IMVI melanoma
[19] = system: SK-MEL-28 melanoma

Measured: growth

CN(CCN(C)c1ccc(C(=N)N)cc1)c1ccc(C(=N)N)cc1
inactive: [1] 98.9% | [2] 57.9% | [3] 91.3% | [4] 118% | [5] 109% | [6] 94.1% | [7] 93.2% | [8] 92.6% | [9] 103% | [10] 102% | [11] 108% | [12] 99.6% | [13] 121% | [14] 95.4% | [15] 81.3% | [16] 92% | [17] 78.7% | [18] 99.9% | [19] 108%

COC(=O)C(CC=O)C(=O)C(=O)Nc1cccc(C(F)(F)F)c1 (configuration not stated)
inactive: [1] 110% | [2] 113% | [3] 90.2% | [4] 103% | [5] 95% | [6] 110% | [7] 99.9% | [8] 66.5% | [9] 106% | [10] 108% | [11] 99.1% | [12] 92.8% | [13] 102% | [14] 79.2% | [15] 95.7% | [16] 99.9% | [17] 89.7% | [18] 85.9% | [19] 120%

Fc1ccc(-c2cn3c(nc4ccccc43)c(-c3ccccc3)n2)cc1
inactive: [1] 106% | [2] 107% | [3] 89.3% | [4] 80.4% | [5] 90.1% | [6] 103% | [7] 90.1% | [8] 101% | [9] 109% | [10] 94% | [11] 78.4% | [12] 68.9% | [13] 103% | [14] 91.5% | [15] 85% | [16] 88.6% | [17] 78.9% | [18] 106% | [19] 185%

Cc1ccc(-n2nc3c(c(C#N)c2=O)CC(c2ccccc2[N+](=O)[O-])C([N+](=O)[O-])=C3O)cc1 (configuration not stated)
inactive: [1] 79.8% | [2] 79.5% | [3] 70.7% | [4] 81.9% | [5] 85.7% | [6] 105% | [7] 96.9% | [8] 93.8% | [9] 92.1% | [10] 84.1% | [11] 113% | [12] 80.1% | [13] 92.3% | [14] 91.3% | [15] 88.3% | [16] 87.5% | [17] 78.3% | [18] 82.9% | [19] 98.4%

COc1cc(C2C3=C(COC3=O)N(CCO)c3cc4c(cc32)CCC4)cc(OC)c1OC (configuration not stated)
active: [1] -23.7% | [3] 1.31% | [6] -23.6% | [7] -29.8% | [9] -34% | [11] 2.19% | [13] -12.9% | [14] 7.16% | [16] -60.3%
inactive: [2] 54.9% | [4] 26.5% | [5] 22% | [8] 52.9% | [10] 10.9% | [12] 61.3% | [15] 21.3% | [17] 31.2% | [18] 21.6% | [19] 54.3%

CN1CCN(CCNc2nccc(-c3c(-c4cccc(O)c4)nc4sccn34)n2)S1(=O)=O
active: [2] -20% | [8] -10.6% | [9] -4.02% | [17] 3.85%
inactive: [1] 56.5% | [3] 24.3% | [4] 39.2% | [5] 85.6% | [6] 95.9% | [7] 79.9% | [10] 50.6% | [11] 43.9% | [12] 54.2% | [13] 115% | [14] 94.2% | [15] 68.5% | [16] 33% | [18] 23.8% | [19] 15%

O=C1/C=C/[C@@H](O)[C@@H]2C[C@@H](O)C[C@H]2/C=C/CCC[C@H](CCc2cccc3ccccc23)O1
active: [2] -17.7% | [3] -41.2% | [4] -30.9% | [6] 7.76% | [9] 5.14% | [10] 7.46% | [11] 3.87% | [16] -95.9% | [18] -55.9% | [19] 2.17%
inactive: [1] 19% | [5] 16.6% | [7] 21.7% | [8] 26.1% | [12] 33% | [13] 30.1% | [14] 23.8% | [15] 20.6% | [17] 11.9%

CC(=O)[C@H]1CCC/C=C/[C@@H]2C[C@H](O)C[C@H]2[C@H](O)/C=C/C(=O)O1
active: [2] -11.5% | [3] -34.3% | [4] -32.8% | [6] 3% | [9] 5.74% | [11] 4.12% | [16] -94% | [18] -63% | [19] -16.6%
inactive: [1] 25.4% | [5] 12.3% | [7] 18.5% | [8] 24.1% | [10] 11.9% | [12] 38.4% | [13] 28.6% | [14] 20.5% | [15] 27.6% | [17] 12.3%
